PubChem BioAssay AID1851 (National Center for Advancing Translational Sciences (NCATS), 2009)
Hit rate of the full screen: of about 16,000 compounds, about 5,100 (32%) were called active. Another 25% or so got no clear call; they are omitted. The list shows a part of the results. Unmarked numbers belong to inactive results. Calls come from the whole dose curve; as a rule, active = well fitted curve in the direction sought with a large enough effect; inconclusive = small, poorly fitted or top-dose-only effect, or effect the other way; inactive = no such curve, though single readings can be large or run the other way.

Target: Cytochrome P450 3A4 (Homo sapiens) (UniProt P08684)
Test: Cytochrome panel assay with activity outcomes
Settings: recombinant CYP, pro-luciferin dealkylation, luminescence, p450-cyp3a4; series mostly up to 57.1 µM; activity, negative = inhibition: at the top concentration
% is set by controls: 0 for no effect and ±100 for the full control effect.

Chain of Cytochrome P450 3A4 (Homo sapiens) (P08684 whole entry, looked up): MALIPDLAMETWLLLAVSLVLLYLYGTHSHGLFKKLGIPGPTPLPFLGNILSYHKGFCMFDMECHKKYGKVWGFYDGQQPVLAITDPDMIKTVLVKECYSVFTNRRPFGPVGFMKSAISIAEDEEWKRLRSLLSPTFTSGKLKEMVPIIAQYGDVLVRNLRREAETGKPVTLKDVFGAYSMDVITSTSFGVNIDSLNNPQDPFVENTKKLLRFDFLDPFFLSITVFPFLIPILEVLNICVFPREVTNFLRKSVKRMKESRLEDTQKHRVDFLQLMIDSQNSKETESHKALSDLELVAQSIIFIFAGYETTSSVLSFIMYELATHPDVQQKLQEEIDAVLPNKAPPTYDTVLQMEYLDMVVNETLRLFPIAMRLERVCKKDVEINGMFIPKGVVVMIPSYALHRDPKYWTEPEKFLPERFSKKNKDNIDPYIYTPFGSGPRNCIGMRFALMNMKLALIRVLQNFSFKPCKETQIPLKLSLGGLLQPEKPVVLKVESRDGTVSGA

Q: How did the “activity, negative = inhibition” value turn out when `COc1cccc(Nc2ncc3nc(-c4ccccc4)c(=O)n(Cc4cccs4)c3n2)c1` was run?
A: Its value is -21.3%.

Q: `COc1ccc2c(c1OC)C(=O)OC2Nc1ncccc1C` (centres undefined) was tested. Which activity, negative = inhibition did it give?
A: Its activity, negative = inhibition is -2.44% [at 2.29 µM].

Q: Which “activity, negative = inhibition” value does the source give for `CN(C)c1ccc(NC(=O)c2cccc(N3C(=O)C4C5C=CC(C5)C4C3=O)c2)cc1` (centres undefined) here?
A: Its value is -26%.

Q: `Cn1nc(-c2ccc(N3CCOCC3)c(NS(=O)(=O)c3ccc(Cl)cc3)c2)c2ccccc2c1=O` was tested. Which AC50 did it give?
A: The AC50 was 1.41 µM (active).

Q: `COc1ccc(NC(=O)N2CC[C@@]3(CCCN(C(=O)c4cc(C(F)(F)F)cc(C(F)(F)F)c4)C3)C2)cc1` was tested. Which AC50 did it give?
A: Its AC50 is 20 µM (active).

Q: With `Cc1noc(C)c1C(=O)N1CCC2(CCN(Cc3cc(C(F)(F)F)cc(C(F)(F)F)c3)CC2)CC1` as the compound, how does the “activity, negative = inhibition” value read?
A: The value was -11.6%.

Q: Which AC50 does the source give for `C/C(N)=C(/C#N)C(=O)CSc1nnc(COc2cc(C)ccc2C)o1` here?
A: The AC50 was 3.55 µM (active).

Q: How did the AC50 turn out when `COC(=O)[C@@]1(Cc2ccccc2)[C@H]2c3cc(C(=O)N4CCCC4)n(Cc4cccc5ccccc45)c3C[C@H]2CN1C(=O)c1ccccc1` was run?
A: The AC50 was 1.58 µM (active).

Q: `CN1CCC2(CC1)CCN(S(=O)(=O)c1ccccc1)CC2` was tested. Which “activity, negative = inhibition” value did it give?
A: The value was -12.4%.

Q: Which “activity, negative = inhibition” value does the source give for `CSc1nnc(-c2sc(-c3ccccc3)nc2C)n1C` here?
A: Its value is 10.5%.

Q: With `COc1ccc(Cn2nnnc2C(c2ccccc2Cl)N2CCC(C(N)=O)CC2)cc1` (centres undefined) as the compound, how does the AC50 read?
A: Its AC50 is 12.6 µM (active).

Q: With `Cn1c(=O)c(-c2ccc(Cl)cc2)nc2cnc(OCc3ccccc3)nc21` as the compound, how does the “activity, negative = inhibition” value read?
A: Its value is 19.1%.

Q: For `Cc1noc(C)c1COc1cccc(C(=O)OCC(=O)N2CC(=O)Nc3ccccc32)c1`, which AC50 is on record?
A: The AC50 was 4.47 µM (active).

Q: For `CC12c3ccccc3C(c3ccccc31)C1C(=O)N(Cc3cccnc3)C(=O)C12` (centres undefined), which AC50 is on record?
A: The AC50 was 1.58 µM (active).

Q: Which activity, negative = inhibition does the source give for `CC(C)(C)N1C(=O)[C@@H]2[C@H]3C(=CC[C@H]2C1=O)C(=O)[C@H]1O[C@H]1[C@H]3O` here?
A: Its activity, negative = inhibition is -4.13% [at 11.4 µM].

Q: Which “activity, negative = inhibition” value does the source give for `Cc1nn(C(=O)c2ccco2)c(C)c1Sc1ccc(Br)cc1` here?
A: Its value is -4.98%.

Q: How did the “activity, negative = inhibition” value turn out when `COCCCn1nnnc1SCC(=O)N1CCCC1` was run?
A: The value was -6.38%.

Q: With `C[C@@H](c1ccccc1)N1C(=O)[C@@H]2[C@H]3C(=CC[C@H]2C1=O)C(=O)[C@H]1O[C@H]1[C@H]3O` as the compound, how does the activity, negative = inhibition read?
A: Its activity, negative = inhibition is -19.9% [at 11.4 µM].

Q: For `CO[C@@H]1COC(=O)[C@@H](CCSC)NC(=O)C/C=C\[C@@H](C)COC(=O)[C@H](C)NC(=O)C/C=C\[C@H]1C`, which activity, negative = inhibition is on record?
A: The activity, negative = inhibition was -17.8% [at 11.4 µM].

Q: With `Cc1ccc(C)c(CN2C(=O)C3CCCN3c3ccc(S(=O)(=O)N4CCOCC4)cc32)c1` (centres undefined) as the compound, how does the AC50 read?
A: Its AC50 is 11.2 µM (active).

Q: `COc1ccc(Oc2ncc3nc(C)c(=O)n(C[C@H]4CCCO4)c3n2)cc1` was tested. Which AC50 did it give?
A: The AC50 was 3.98 µM (active).

Q: How did the activity, negative = inhibition turn out when `C=C1CCO[C@@]2([C@H](O)[C@@](C)(O)CO)NC(=O)[C@]1(O)NC2=O` was run?
A: The activity, negative = inhibition was -2.69% [at 11.4 µM].

Q: How did the AC50 turn out when `COc1ccc(Cc2nnc(NC(=O)CSc3ccc(C)cc3)s2)cc1OC` was run?
A: Its AC50 is 8.91 µM (active).

Q: For `O=C(Nc1ccccc1)OCc1cc(-c2ccc(Cl)cc2)on1`, which activity, negative = inhibition is on record?
A: Its activity, negative = inhibition is 3.33% [at 2.29 µM].
